# In all, about 94,000 compounds went through this assay and about 4,000 (4.3%) were called active. About 29% were inconclusive and are not listed. This is one part of a sample in which actives are shown more often than they occur. Calls come from the whole dose curve; as a rule, active = well fitted inhibition curve with a large enough effect; inconclusive = small, poorly fitted or top-dose-only effect; inactive = no such curve, though single readings can be large or run the other way.
# Experiment: Cytotoxic Profiling in NIH 3T3 Cell Line of Diverse Libraries Using Quantitative High-Throughput Screening; note: nearly all actives have a fitted effect of over 55% in size
# Details: NIH 3T3 viability, CellTiter-Glo ATP luminescence, 48-72 h; series mostly up to 96.7 µM; activity change, negative = cytotoxicity: at the top concentration
# In short: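 Cytotoxicity is measured as loss of cellular ATP: NIH 3T3 cells (400/well) are exposed to compound for 48 or 72 hr at 37 °C, then CellTiter-Glo luminescence is imaged after 10 min at room temperature.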
# % is set by controls: 0 for no effect and ±100 for the full control effect; potency is the fitted concentration of half-maximal effect.
SMILES,"activity change, negative = cytotoxicity",outcome,Potency
CCc1cccc(NC(=O)CN2C(=O)NC(c3ccc(Cl)cc3)C3=C2COC3=O)c1 (centres undefined),,,25.1 µM (active)
O=C(NC1CCCc2c1[nH]c1ccc(F)cc21)c1ccccn1 (centres undefined),-11.4% (inactive),,
COc1ccc(C(=O)N2CCCC2C(=O)N2CCCC2c2nc3ccncc3[nH]2)cc1 (centres undefined),-3.18% (inactive),,
COc1ccc2c(c1)nc1n2[C@@H](CNC(=O)c2ccncc2)COC1,-26.6% [at 174 µM] (inactive),,
CC(C)CCN1C(=O)CC[C@]2(C(=O)N3CCN(C)CC3)CCCC[C@@H]12,-21.4% (inactive),,
COc1ccccc1-c1onc(C)c1C(=O)NCc1ccc(Cl)cc1,-28.6% (inactive),,
CCCOC(=O)N1CCCC(c2nccn2CCCN(C)C)C1 (centres undefined),0.743% (inactive),,
CC1(C(=O)NCC2CCCO2)CCCc2cnc(Nc3ccccc3)nc21 (centres undefined),-4.02% [at 138 µM] (inactive),,
COc1ccc(C(=O)N2CCC(N3C[C@H](O)C[C@H]3C(=O)NC3CCCCC3)CC2)cn1,,inactive,
O=C(NC1CC1)C1CCCN(c2nc3ncccc3o2)C1 (centres undefined),,inactive,
COCC(=O)N[C@@H](Cn1ccc(=O)[nH]c1=O)C(=O)O,1.85% [at 230 µM] (inactive),,
Cc1n[nH]c(C)c1CCC(=O)N1CCCC(c2ccc(C(=O)O)cc2)C1 (centres undefined),-7.96% (inactive),,
Cc1cc(CNC(=O)C2CCCN(C3CCN(CCc4ccccc4)CC3)C2)on1 (centres undefined),0.71% (inactive),,
Cc1oc(-c2cccc(Oc3ccccc3)c2)nc1CN1CCOC(CCN)C1 (centres undefined),,,25.1 µM (active)
O=C(Nc1ccsc1)N[C@H]1C[C@H]2C(=O)NC[C@@H](CCC(=O)N3CCC(O)CC3)N2C1,,inactive,
Cc1noc(C)c1-c1nccc2c(=O)cc(N3CCOCC3)oc12,,,100 µM (active)
O=C1NC[C@@H](CCC(=O)N2CCN(c3ccccn3)CC2)N2C[C@@H](NCc3ccccc3)C[C@@H]12,4.35% (inactive),,
O=C(NCc1ccccn1)c1ccc2oc(-c3cccnc3)nc2c1,-20.7% (inactive),,
O=C(NCc1ccncc1)c1csc(N2CCN(c3ccccc3F)CC2)n1,-23.9% (inactive),,
CC1CCC2(CC1)OCC(C(=O)NCc1ccc3c(c1)OCO3)N2C(=O)c1ccccc1F (centres undefined),,,20 µM (active)
CCCCOC(=O)N1CC(=O)N(Cc2ccco2)CC(O)C1 (centres undefined),-33.4% (inactive),,
COc1cccc(C(=O)Nc2ccc3c(c2)CN(Cc2ccc(OC)cc2OC)C(=O)CO3)c1,-28.5% (inactive),,

SMILES,"activity change, negative = cytotoxicity",outcome,Potency
O=C([C@@H]1C[C@H](F)CN1C(=O)Cc1ccccc1Cl)N1CCCCC1,-1.58% (inactive),,
O=C1NCCCCCN(C(=O)NCCc2ccccc2)[C@H]2CCC[C@@H]12,-18.9% (inactive),,
CCC(CC)C(=O)N[C@H]1C[C@@H](Cc2cc(COc3ccccc3)on2)C1(C)C,,,70.8 µM (active)
COCCNC(=O)C1CCCN(Cc2cccc(-c3cccs3)c2)C1 (centres undefined),-26.2% (inactive),,
CC(=O)NCCc1ncc(C)n1C1CCCCC1,-3.39% (inactive),,
CCn1c(=O)c2ccnn2c2ccc(C(=O)NCc3ccc(N4CCOCC4)cc3)cc21,-27.2% (inactive),,
O=C(NCc1ccc(F)cc1)C1COC2(CCCCC2)N1C(=O)c1ccccc1 (centres undefined),-8.67% (inactive),,
O=C(CN1C(=O)NC2(CCCCC2)C1=O)Nc1cccc(Br)c1,-14.9% (inactive),,
CN1Cc2c(cc(N3CCOCC3)nc2-c2cccc(F)c2)C1=O,,,8.91 µM (active)
Fc1ccc(CN2CCOC[C@H]2c2ncc(-c3cccnc3)[nH]2)cc1,-7.62% [at 174 µM] (inactive),,
CCc1noc(-c2cccn3c(CNC(=O)C(CC)c4ccccc4)nnc23)n1 (centres undefined),-7.72% (inactive),,
COc1ccc(CNC(=O)[C@@H]2Cc3cn(Cc4ccncc4)c4cccc(c34)[C@H](CC(C)C)N2)cc1,,,79.4 µM (active)
COC1CCOC2(CCN(C(=O)NCc3ccc(C)cc3)CC2)C1 (centres undefined),,inactive,
CCN1CC2(CCN(Cc3c(OC)ccc(F)c3F)CC2)OC1=O,-17.4% (inactive),,
O=C(NCc1cccc(C(F)(F)F)c1)c1nn(CCOc2ccccc2)c2c1CNCC2,,,15.8 µM (active)
Cc1c(C(=O)N2C[C@@H](CN(C)C)C[C@H](CO)C2)n(C)c2c(C)cccc12,-19.7% (inactive),,
O=C(NC1CCCN(Cc2ccc(-c3cncnc3)cc2)C1)c1ccccc1 (centres undefined),-26.2% (inactive),,
CN(C)CCNC(=O)c1nc2nc(-c3ccccc3)c(-c3cccc(F)c3)cc2n1C,,,25.1 µM (active)
CC(=O)c1cccc(NC(=O)Cn2c(-c3ccc(Cl)cc3)nc(C)cc2=O)c1,-23.6% (inactive),,
Fc1ccc(CN2CC[C@H](c3nnc(-c4ccccc4F)o3)C2)cc1,-21.5% [at 138 µM] (inactive),,
CC1=C[C@@H](CN2CCN(CCO)CC2)[C@H](C(C)C)C[C@H]1Cc1nnc(-c2ccc(C)cc2)o1,,,39.8 µM (active)
O=C(Nc1cc(F)ccc1F)N1CCC(Oc2ncccc2C(=O)N2CCCCC2)C1 (centres undefined),-27.5% (inactive),,

SMILES,"activity change, negative = cytotoxicity",outcome,Potency
CC(C)(C)OCC1CN(Cc2cccs2)C(=O)c2cccnc2O1 (centres undefined),-23.4% (inactive),,
COCC(=O)NC1CCC12CCN(C(=O)Nc1ccccc1)CC2 (centres undefined),-13.9% (inactive),,
CCNC(=O)N[C@H]1CC[C@]2(C)CC[C@@H]([C@H](C)C(=O)NCc3ccco3)[C@H](O)[C@H]2[C@@H]1C,-6.06% [at 174 µM] (inactive),,
O=C(NCCc1noc(-c2ccccc2)n1)C1CC1,0.495% (inactive),,
Cc1ccc(NC(=O)N[C@@H]2C=C(C(=O)NCCC(N)=O)C[C@@H](O)[C@@H]2O)cc1,2.14% [at 174 µM] (inactive),,
C=CCOC(=O)Nc1nc2c(s1)C[C@@H]1[C@](C)(CO)[C@H](O)CC[C@@]1(C)[C@@H]2CC(=O)N(CC)CC,-24.1% (inactive),,
COCC(=O)NCCC1CCN(C(=O)Nc2cc(F)cc(F)c2)CC1,-8.74% (inactive),,
Cn1ccnc1C(=O)N1CCCCCCNC(=O)[C@@H]2C[C@@H](C(=O)N3CCc4ccccc4C3)C[C@@H]21,-13.4% (inactive),,
CCOC(=O)N1CCC(=O)N(Cc2ccccc2)Cc2cc(OC)ccc21,-26.4% (inactive),,
O=C(NCC1CN(Cc2ccccc2)CC12CN(c1ccccc1)C2)Nc1ccccc1 (centres undefined),,,39.8 µM (active)
Cc1ccnc(N2CC[C@@H]3[C@@H](CCC(=O)N3CCc3ccccn3)C2)n1,-23.3% (inactive),,
CC(C)NC(=O)C1(CCO)CC12CCOCC2 (centres undefined),-1.11% (inactive),,
COc1ccc(C(=O)N2C[C@@H](CO)[C@H](c3ccncc3)C2)cc1F,-8.96% (inactive),,
Cn1c([C@H]2CCN(C3CCOCC3)C2)nc2ccccc21,-5.14% [at 230 µM] (inactive),,
CCN1c2cc(C(=O)Nc3ccc(F)c(Cl)c3)ccc2C(=O)N2CCCCC21 (centres undefined),,,25.1 µM (active)
Cc1cccc(C)c1NC(=O)CN1C(=O)NC(c2ccc(Cl)cc2)C2=C1COC2=O (centres undefined),-22.8% (inactive),,
COc1cccc(CC(=O)N2CCC(N3C(=O)CCC3C(=O)NCc3ccccc3)CC2)c1 (centres undefined),-14.4% (inactive),,
CC(=O)NC1CC2(CCN(C(=O)CCC(=O)O)CC2)c2ccccc21 (centres undefined),2.38% (inactive),,
CN(C)C(=O)c1nc(-c2ccc(Cl)cc2Cl)c2cnccn12,-16% (inactive),,
CC(=O)N1CCN(C(=O)c2ccccc2N2CCOCC2)CC(O)C1 (centres undefined),1.1% (inactive),,
